# Screen size: about 4,100 compounds; about 1,600 (39%) were called active. Roughly 25% stayed inconclusive and do not appear here. Calls follow the shape of the dose curve; as a rule, active = well fitted inhibition curve with a large enough effect; inconclusive = small, poorly fitted or top-dose-only effect; inactive = no such curve, though single readings can be large or run the other way. The list shows a part of the results.
# Assay: qHTS Validation assay for Inhibitors of Plasmodium falciparum Dd2 growth in vitro; also: nearly all actives have a fitted effect of over 70% in size
# Conditions: P. falciparum Dd2 in RBCs, SYBR Green growth, 72 h; series mostly up to 28.7 µM; activity change, negative = inhibition: at the top concentration
# Method in brief: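 P. falciparum Dd2-infected red blood cells (2.5% hematocrit, 0.3% parasitemia) grown 72 h at 37 °C under 5% O2 with compounds in a titration, 29 uM to 0.5 nM final. Growth read as SYBR Green-1 fluorescence after ~16 h lysis; artesunate 300 nM as positive control.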
# % is scaled to controls: 0 for no effect and ±100 for the full control effect; potency is read from the fitted curve at half-maximal effect.
SMILES,Potency,"activity change, negative = inhibition"
CC(C)CNc1nnnc2c1sc1nc(N3CCOCC3)c3c(c12)CCCC3,15 µM (active),
COc1ccc(CCNC(=O)CCc2c(C)nc3c(c(C)nn3-c3ccc(C)c(C)c3)c2C)cc1OC,0.668 µM (active),
O=C(NCCc1c[nH]c2ccccc12)c1c(OCC2CC2)cc(=O)n2c1CCOCC2,,-39.2% (inactive)
CCOc1ccccc1C(=O)N1CCN(c2cc(-c3ccc(OC)cc3)[nH]n2)CC1,,-19.4% (inactive)
COc1cccc(Nc2ccc3c(n2)C(C)(C(=O)NCC2CC2)CN(C)C3)c1 (stereo not drawn),12.2 µM (active),
Cc1ccccc1NC(=O)c1c(C)oc2ccc(O)c(CN(C)Cc3ccccc3)c12,2.37 µM (active),
O=C1CC(c2ccccc2)N(C(=O)CNC(=O)c2ccc3[nH]ccc3c2)CCCCCN1 (stereo not drawn),15 µM (active),
O=C(Nc1cccnc1)c1ccc(Cl)c(S(=O)(=O)N2CCc3ccccc32)c1,,-21.8% (inactive)
Cc1cccc(OCC(=O)NC2CCN(C(=O)c3cc4c(=O)[nH]c(C)cn4n3)CC2)c1,,-0.762% (inactive)
COc1cncc(Nc2cnc3ccc(-c4ccc(OC)c(OC)c4)nn23)c1,1.22 µM (active),
CCC(=NC(CC)CO)C1=C(O)CC(C)(C)CC1=O (stereo not drawn),,66.5% (inactive)
CCNc1nc2c(c(=O)n(C)c(=O)n2C)n1Cc1ccc(F)cc1,,-8.15% (inactive)
CCC1=Nc2cc(C(=O)NCc3ccco3)ccc2Sc2ccc(C)cc21,8.41 µM (active),
Cc1nc2ccc(C(=O)NCc3cc4n(n3)CCN(C(=O)N(C)C)C4)cc2o1,,52.8% (inactive)
Cc1ccc(CNC(=O)CN2CCN(Cc3ccc(F)cc3Cl)C2=O)cc1,,24.2% (inactive)
CCN1CCN(C(=O)c2ccc3c(c2)N(Cc2ccccc2F)C(=O)c2ccccc2S3=O)CC1 (stereo not drawn),0.842 µM (active),
CCOc1c(CNCCSc2nnnn2C)cccc1OC,,-28% (inactive)
Cc1ccc(C(=O)N/N=C/c2ccc([N+](=O)[O-])s2)cc1,5.96 µM (active),
Cc1cccc(CN2CCN(C(=O)CCl)CC2)c1,13.3 µM (active),
O=C([C@@H]1C[C@H](F)CN1C(=O)Nc1cccc(Cl)c1)N1CCCCC1,,9.66% (inactive)
CC(C)Oc1ccc2c(c1)OC(c1ccccc1)(C(F)(F)F)NC2=O (stereo not drawn),2.66 µM (active),
COc1cccc(CN2CCCC(N3CCN(c4cccc(C(F)(F)F)c4)CC3)C2)c1O (stereo not drawn),0.842 µM (active),
O=C(Nc1ccccc1)N1CCC(N2CC(OCC3CC3)C23CCOCC3)CC1 (stereo not drawn),,-22.8% (inactive)
CCc1cc2c(Sc3nc4ccccc4s3)ncnc2s1,1.5 µM (active),

SMILES,Potency,"activity change, negative = inhibition"
CN1CCOc2c(C(=O)NCc3cccnc3)cc(-c3cccc4[nH]ccc34)cc21,8.63 µM (active),
O=C(Nc1ccccc1)c1cnc(N2CCCCC2)c2ccccc12,,6.64% (inactive)
Oc1ccc(-c2ccc(-c3nc(CCc4ccccc4)no3)cn2)cc1,,0% (inactive)
Nc1nc(N)c2c(ccc3nccc32)[nH]1,,7.51% (inactive)
CCOC(=O)c1ccc(Nc2nc(N)c3cc(OC)c(OC)cc3n2)cc1,1.88 µM (active),
COC(=O)CNC(=O)N1CCCCC1c1nc(CCOc2cccc(C)c2)no1 (stereo not drawn),,17.4% (inactive)
CCc1nnc([C@@H]2CC(F)(F)CN2Cc2cccn2C)o1,,-14.9% (inactive)
CC(C)(C)c1cnc([C@@H]2COCCN2Cc2ccccc2O)[nH]1,13.7 µM (active),
COC[C@@H]1CN(C(=O)c2cccc(OC(F)(F)F)c2)C[C@H]1C(N)=O,,2.91% (inactive)
COc1ccc(-c2cc(N3CCCC(NC(=O)c4cccc(F)c4)C3)n[nH]2)cc1 (stereo not drawn),,-11.7% (inactive)
CN1CCc2c(sc3c2C(=O)NC(c2ccc(C(C)(C)C)cc2)N3)C1 (stereo not drawn),,26.9% (inactive)
CC(C)[C@@H]1CN(C(=O)CCn2ccc(=O)[nH]c2=O)C[C@H]1NS(C)(=O)=O,,59.1% (inactive)
Cc1ccc(S(=O)(=O)N2CCC(C(=O)NC3CC3)CC2)cc1,,-28% (inactive)
C=CCOC(=O)Nc1nc2c(s1)C[C@@H]1[C@](C)(CO)[C@H](O)CC[C@@]1(C)[C@@H]2CC(=O)NC1CCCCC1,3.76 µM (active),
CCc1ccc(NC(=O)C2CCN(C(=O)c3nnn4cc(C)[nH]c(=O)c34)CC2)cc1,,30.5% (inactive)
CCOC(=O)c1c(NC(=O)c2ccccc2)sc2c(O)c(CN(CC)CC)ccc12,0.15 µM (active),
Cc1nc(-c2ccc(F)cc2)n(CC(=O)Nc2cccc(Cl)c2)c(=O)c1CCO,15 µM (active),
CCOc1ccc2c(c1)OC(c1ccc(C)cc1)(C(F)(F)F)NC2=O (stereo not drawn),2.66 µM (active),
COc1cccc(NC(=S)N2CCN(S(=O)(=O)c3ccc(F)cc3)CC2)c1,2.66 µM (active),
Cc1cc(C)n(CC(=O)N[C@@H]2CN(Cc3cccnc3)C[C@H]2CN(C)C)n1,,8.7% (inactive)
O=C(c1ccc(C(F)(F)F)cc1)N1CCc2nc(C3CC3)nc(-c3ccc(Cl)cc3)c2CC1,13.3 µM (active),
Cc1cccc(Cn2nnc3c2C(=O)c2ccccc2C3=O)c1,,-9.79% (inactive)
CN(C)c1nc2c(c(=O)[nH]1)CCN(Cc1ccccc1Br)CC2,9.44 µM (active),
Cc1ccccc1NC(=O)c1cc(C(=O)c2cc(Cl)ccc2O)cn(-c2ccccc2C)c1=O,0.376 µM (active),

# Source: PubChem BioAssay AID1347416 (National Center for Advancing Translational Sciences (NCATS), 2020)
